90 molecules from PubChem BioAssay AID1508602 (The Scripps Research Institute Molecular Screening Center, 2020) can be followed below.

Screen size: about 650,000 compounds; about 6,800 (1%) were called active. The full list was thinned out, with actives kept by preference. A number with no mark means an inactive call. Rule as the data show it: active = activation above about 4.9%; inactive = the rest.

The target of the test is G-protein coupled receptor 151 (Homo sapiens) (UniProt Q8TDV0). Briefly: activates the human receptor GPR151, primary screen, cell-based, PathHunter beta-arrestin, luminescence (AID 1508602).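 Also: 0% = median of compound wells and 100% = cells with positive control.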 Particulars: PathHunter beta-arrestin GPR151 cells, at 11.2 µM, active compounds read high.
Sequence of G-protein coupled receptor 151 (Homo sapiens) (Q8TDV0 whole entry, looked up): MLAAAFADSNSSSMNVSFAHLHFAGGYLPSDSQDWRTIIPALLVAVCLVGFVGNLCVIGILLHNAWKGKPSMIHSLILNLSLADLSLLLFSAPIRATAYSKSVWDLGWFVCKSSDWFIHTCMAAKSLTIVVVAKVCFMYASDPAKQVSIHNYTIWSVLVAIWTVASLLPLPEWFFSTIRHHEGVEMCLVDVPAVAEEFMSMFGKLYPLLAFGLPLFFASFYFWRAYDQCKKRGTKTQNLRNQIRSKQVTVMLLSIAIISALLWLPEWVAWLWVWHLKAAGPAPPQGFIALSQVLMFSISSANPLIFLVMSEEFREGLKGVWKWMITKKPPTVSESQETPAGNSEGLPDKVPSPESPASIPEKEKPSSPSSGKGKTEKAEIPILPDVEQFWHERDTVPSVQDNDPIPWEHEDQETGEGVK
Consider `Cc1ccccc1Cn1cc(SCC(=O)N2CCCC2)c2ccccc21`, for which the activation was -1.67%.

Turning to `COc1ccc(C(=O)COC(=O)c2ccc3ccccc3n2)c(OC)c1`, the activation was -0.989%.

Consider `CCOc1ccc(NS(=O)(=O)c2ccc(Cl)cc2)cc1`, for which the activation is 2.4%.

For the molecule `COc1ccccc1N=Cc1cccc(O)c1O`, the activation is -0.891%.

On to `CC1=C(C(=O)OCCc2ccccc2)C(c2ccc(Br)cc2)NC(=O)N1` (stereo not given), for which the activation is -1.85%.

On to `COc1ccc(CCNC(=O)c2ccccc2C(=O)O)cc1OC`, for which the activation is -1.14%.

Regarding `O=C(Nc1ccc(N2CCCC2=O)cc1)c1cncc(Br)c1`, the activation is 5.11% (active).

For `O=C(C1CC12CCN(Cc1c(F)cccc1F)CC2)N1CCN(Cc2ccccc2)CC1` (stereo not given), the activation was -0.828%.

For `CCN(CC)c1nc(Nc2cc(OC)c(OC)c(OC)c2)nc(Nc2nc3ccccc3n2C)n1`, the activation is -0.32%.

For `COc1ccc(Cl)cc1NC(=O)C1c2cc(OC)c(OC)cc2C(=O)N(C)C1c1ccc(OC)c(OC)c1` (stereo not given), the activation was 4.36%.

In the case of `Cc1nc(N2CCN(C)CC2)c2c(C)c(C(=O)NC3CCCCC3)sc2n1`, the activation is 0.833%.

In the case of `O=C(O)c1cccc(-n2[nH]c(=O)ccc2=O)c1`, the activation is -1.37%.

As for `Cc1cccc(Nc2nnc(SCC(=O)N3CCCC3=O)s2)c1C`, the activation was -1.1%.

As to `CCOC(=O)C1(Cc2cccc(OC)c2)CCCN(C(=O)COc2ccccc2OC)C1` (stereo not given), the activation was 2.47%.

As for `COc1ccc(-c2cc(-c3cccs3)nc3sc(C(N)=O)c(N)c23)cc1`, the activation is -1.24%.

Regarding `O=[N+]([O-])c1ccc(Nc2nc(Cl)nc(NCCN3CCOCC3)n2)cc1`, the activation was 3.01%.

For the molecule `O=C(Nc1ccc(N2CCOCC2)cc1)c1ccc2nc(Nc3ccncc3)sc2c1`, the activation is 0.271%.

As to `CC(C)n1c(=O)[nH]c2c(C(N)=O)nc(-c3ccc(-c4ccccc4)cc3)nc21`, the activation is 5.61% (active).

Consider `Cc1ccc(Cl)cc1NC(=O)CSc1nnc(-c2ccc(N)cc2)n1C`, for which the activation is 0.746%.

In the case of `O=C(c1cn[nH]c1-c1ccc([N+](=O)[O-])cc1)N1CCOCC1`, the activation was -0.121%.

Turning to `CCCCNC(=O)C1(c2ccc(OC)cc2)CCOCC1`, the activation was 7.05% (active).

For the molecule `CSc1ncc(C(=O)NCCc2c[nH]c3ccccc23)c(C)n1`, the activation was 4.98% (active).

In the case of `COc1ccc(-c2nnc(SCC(=O)Nc3ccc4c(c3)OCCO4)o2)cc1OC`, the activation was 0.0025%.

With `O=C(CCc1nnc(Cc2cccc(C(F)(F)F)c2)o1)N1CCSCC1`, the activation was -0.806%.

Regarding `O=c1sc2sc(=S)sc2s1`, the activation is -0.693%.

Consider `COc1ccc(NC(=S)NC(=O)c2ccc([N+](=O)[O-])cc2)c(OC)c1`, for which the activation was 3.1%.

Take `CC(C)C[C@H]1NC(=O)[C@@H]2C[C@H](NCc3ccccc3)CN2C1=O`: the activation is 2.09%.

In the case of `O=C1NCCN(Cc2ccc(F)c(F)c2)C1CC(=O)N1CCCC1` (stereo not given), the activation is -0.422%.

Take `COc1cc(-c2cc(-c3ccccc3)nc3sc(C(=O)O)c(N)c23)cc(OC)c1OC`: the activation was 0.0436%.

For the molecule `O=C(NC(=S)Nc1ccc(-c2nc3ncccc3o2)cc1)c1ccc(I)cc1`, the activation is -0.544%.

Regarding `CC1CCCN(C(=O)NCc2noc3ccccc23)C1` (stereo not given), the activation was -1.14%.

Consider `CCN(CC)C(=O)C1CCCN(c2cccc(C(=O)NCCc3ccc(OC)cc3)n2)C1` (stereo not given), for which the activation is 5.87% (active).

Regarding `O=C(Cn1c(=S)nc2ccccn21)N1CCc2ccccc2C1`, the activation was 7.33% (active).

As to `COc1ccc(C(=O)N2CCC(C(N)=O)CC2)cc1OC`, the activation was 1.14%.

For the molecule `Cc1ccc(S(=O)(=O)N2CCN(Cc3ccc(F)cc3)CC2)cc1`, the activation was -0.354%.

For the molecule `Cc1ccc(C2=N/C(=C\c3cccc(Cl)c3)C(=O)O2)cc1`, the activation is -1.7%.

As for `O=C(O)c1cc(N=Cc2cccnc2)ccc1O`, the activation was 0.982%.

Take `Cc1ccc(CNC(=O)CCC2CCCN(C(=O)c3cccc(-c4ccco4)c3)C2)o1` (stereo not given): the activation is -0.6%.

On to `Cn1c2ccccc2c2nnc(SCC(=O)Nc3ccc(NC(=O)C4CC4)cc3)nc21`, for which the activation was 7.08% (active).

As to `Cc1nc(NC(=O)C23CCC(C)(C(=O)O2)C3(C)C)sc1C` (stereo not given), the activation was -1.28%.

Turning to `CCCCC(=O)Nc1ccc(C(=O)N2CCN(c3ccccc3F)CC2)cc1`, the activation is 1.25%.

Regarding `CCc1ccc(S(=O)(=O)NCCOc2cc(N3CCOCC3)ncn2)cc1`, the activation is 5.88% (active).

For the molecule `Cn1ccc(CC(=O)N2CCOc3ccc(CN4CCCC4)cc3C2)c1`, the activation is -0.228%.

As for `CCCNc1ncnc2c1nc(Nc1cccc(N(C)C)c1)n2C(C)C`, the activation is -1%.

For `c1ccc(-c2nc(-c3cccs3)[nH]c2-c2cccs2)cc1`, the activation is 6.25% (active).

With `N#Cc1ccccc1CSc1nc2ccccc2o1`, the activation was -1.07%.

As for `Cc1ccc(N2C(=O)CC(NCCN3CCOCC3)C2=O)cc1` (stereo not given), the activation is 14% (active).

Consider `CNC(=O)C(=O)NCCc1ccccc1`, for which the activation was 2.61%.

For `Cc1ccc(N2C(=O)CC(N3CCC(Cc4ccccc4)CC3)C2=O)cc1Cl` (stereo not given), the activation was -0.328%.

On to `O=C(Nc1cc(Cl)cc(Cl)c1)c1ccc(F)c(S(=O)(=O)NCc2ccco2)c1`, for which the activation is 0.664%.

For the molecule `FC(F)(F)c1ccc(Nc2nc(NC3CC3)c3ncn(C4CCCCC4)c3n2)cc1`, the activation is 0.642%.

Regarding `Cc1ccccc1C(=O)NNC(=O)c1ccc(NC(=O)C(C)C)cc1`, the activation was 1.54%.

As for `CCOC(=O)c1c(NC(=O)c2nn3c(C(F)(F)F)cc(-c4ccc(OC)cc4)nc3c2Cl)sc2c1CCCC2`, the activation is 0.0805%.

Consider `CC(=O)c1cccc(-c2nc(Nc3ccc(Oc4ccccc4)cc3)c3ncn(-c4ccsc4)c3n2)c1`, for which the activation is 5.34% (active).

For `COc1ccc(S(=O)(=O)N(C)CC(=O)Nc2cccc(C(F)(F)F)c2)cc1OC`, the activation is 1.26%.

For `COc1cc(/C=N/n2nnnc2N)ccc1OCCC(C)C`, the activation was 1.35%.

For `COc1cccc(N2CCN(c3ncnc4c3c(-c3ccccc3)cn4-c3ccccc3)CC2)c1`, the activation was 1.89%.

Take `COc1cc(CO)cc(Cl)c1OCc1ccccc1`: the activation is 0.149%.

For the molecule `CSCCNc1nc2nonc2nc1NC1CC1`, the activation was 0.51%.

For the molecule `CN1CCN(c2ccc(-c3nc4ccc(C(=O)NCc5ccccc5)cc4s3)cc2)CC1`, the activation is -0.195%.

Regarding `S=C(NCc1ccccc1)NCc1nc2ccccc2[nH]1`, the activation was 1.09%.

On to `CCOc1ccc(C(=O)Nc2nnc(CC)s2)cc1[N+](=O)[O-]`, for which the activation is 7.7% (active).

For the molecule `O=C(Cc1cccs1)NCCC1=CCCCC1`, the activation is 9.81% (active).

As to `CCCCN(C)C(=O)C1(c2ccc(OC)cc2)CCOCC1`, the activation is 0.343%.

As for `COc1ccc(N2C(=O)C3CCCN3C2c2cccc(OC)c2)cc1` (stereo not given), the activation was 6.4% (active).

Take `O=C1CC[C@@H](CN(Cc2ccccn2)Cc2nc(-c3ccc4c(c3)OCO4)no2)N1`: the activation was -0.5%.

`COc1cccc(N2C(=O)NC(=O)/C(=C/c3ccc(OC)c(O)c3)C2=O)c1`: the activation is 4.48%.

`CCN(CC)c1nc(Nc2ccccc2)nc(Nc2ccc(NC(C)=O)cc2)n1`: the activation is -0.926%.

In the case of `O=C(N/N=C/c1cccc(Cl)c1Cl)c1cccs1`, the activation was 10.6% (active).

`CCOC(C(=O)c1ccccc1)c1ccccc1` (stereo not given): the activation is -0.174%.

Turning to `COc1ccc(CNC(=O)CSc2nnnn2C2CCCCC2)cc1`, the activation was -1.28%.

For the molecule `COc1ccc(C2CC(c3cccs3)=NN2C(=O)CSc2nnc(CNC(=O)c3cccc(C)c3)n2Cc2ccccc2)cc1` (stereo not given), the activation was -0.0797%.

`Cc1ccc(NC(=O)CCNS(=O)(=O)c2ccc3c(c2)c(=O)n(C)c(=O)n3C)nc1`: the activation is -0.3%.

For the molecule `COc1ccc(NC(=O)CN(c2cc(OC)ccc2OC)S(C)(=O)=O)c(OC)c1`, the activation was 0.777%.

On to `COc1cccc(CC2(CCC(=O)NC3CCOC(C)(C)C3)CCC(=O)N2)c1` (stereo not given), for which the activation is 1.54%.

For the molecule `CCCNC(=O)c1cc(NC2CCN(Cc3ccccc3)CC2)nc2ccccc12`, the activation was 0.365%.

As to `COc1ccc(C2/C(=C(\O)c3ccc(F)cc3)C(=O)C(=O)N2CCCN2CCOCC2)cc1` (stereo not given), the activation was 1.83%.

On to `O=C1CCC(=O)NCC(=O)NCCOCCNC(=O)CN1`, for which the activation is -0.231%.

Consider `COc1ccc(C(=O)Cc2cc3ccccc3oc2=O)c(OC)c1`, for which the activation is 8.65% (active).

With `CCOc1ccc(NC(=O)N2CCC(N(C)CCC(C)C)CC2)cc1`, the activation was -0.0877%.

`CCCCc1ccc(N=Cc2nc(-c3cccc4ccccc34)oc2O)cc1`: the activation is 7.67% (active).

As to `COCCOC(=O)C1=C(C)Nc2ccccc2S1`, the activation was 1.48%.

On to `CC(C)CCSc1nc2c(c(=O)n1Cc1ccco1)C1(CCCCC1)Cc1ccccc1-2`, for which the activation was 16.5% (active).

In the case of `CCCCc1ccc(NC(=O)CSc2nnc(C)s2)cc1`, the activation is 0.0157%.

As for `CC1CCCC(C)N1C(=O)COC(=O)c1ccc(Cl)cc1N` (stereo not given), the activation was -1.01%.

On to `CN(CC(COc1cccc2ccccc12)OC(=O)c1ccc(Cl)cc1Cl)C1=NS(=O)(=O)c2ccccc21` (stereo not given), for which the activation is 0.501%.

Regarding `O=C(Cc1cccs1)NCCS(=O)(=O)N1CCN(CCc2ccccc2)CC1`, the activation is 0.729%.

Turning to `Cc1cc2nc(C3CCCCN3C(=O)c3cscn3)[nH]c2cc1C` (stereo not given), the activation is -0.0121%.

On to `COC(=O)C(C)CN1CCN(Cc2ccc3c(c2)OCO3)CC1` (stereo not given), for which the activation was -1.4%.

Regarding `COc1ccc(NCN2C(=O)c3cc(Cl)c(Cl)cc3C2=O)cc1`, the activation was -1.71%.
